Screening results (PubChem BioAssay)
HPGD block: qHTS Assay for Inhibitors of HPGD (15-Hydroxyprostaglandin Dehydrogenase) | 15-hydroxyprostaglandin dehydrogenase [NAD(+)] (Homo sapiens), P15428 | purified HPGD, NADH fluorescence kinetic, PGE2 substrate | Potency, µM, for the others: at the highest dose activity change, negative = inhibition, most hits filed as inhibitors | 150,000 compounds, 4.3% hits; further: potency means the concentration at half of the fitted maximal effect
Target sequence (P15428 whole entry, looked up): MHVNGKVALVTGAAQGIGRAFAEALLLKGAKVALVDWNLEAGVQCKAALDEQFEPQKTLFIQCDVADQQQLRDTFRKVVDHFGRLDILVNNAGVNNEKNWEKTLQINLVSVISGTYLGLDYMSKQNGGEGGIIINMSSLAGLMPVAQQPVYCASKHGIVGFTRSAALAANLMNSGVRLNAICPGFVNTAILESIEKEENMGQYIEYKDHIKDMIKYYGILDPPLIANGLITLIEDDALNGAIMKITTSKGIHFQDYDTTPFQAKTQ
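20 nM HPGD preincubated 15 min at room temperature with compound in 50 mM Tris-HCl pH 8, 0.01% Tween 20. Started with 1 mM NAD+ and 30 uM prostaglandin E2; NADH fluorescence (360/450 nm) read 5 times over 30-s intervals, last minus first.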
IMPase Li cell: qHTS Assay for Identifying the Cell-Membrane Permeable IMPase Inhibitors: Potentiation with Lithium | CHO-M1 cells, IP1 TR-FRET (IP-One), carbachol + lithium | Potency, µM (top dose mostly 59.4 µM), without a hit: at the highest dose activity, negative = IMPase inhibition, hits mostly inhibitors | 210,000 compounds, 0.35% hits | AID 1457, 2008; active means well fitted curve in the direction sought with a large enough effect; inconclusive means small, poorly fitted or top-dose-only effect, or another doubt; inactive means no such curve, though single readings can be large; an effect the other way counts as inactive or inconclusive;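 further: IP1 builds up when IMPase is blocked and the TR-FRET signal falls; potency means the concentration at half of the fitted maximal effect; plate controls were basal vehicle for no effect and high inhibitor control for full effect; nearly all actives have a fitted effect of over 50% in size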
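Readout is a homogeneous TR-FRET IP1 immunoassay (Ex 320, Em 665 and 620), where raised cytosolic IP1 lowers signal. Cells were CHO-M1 treated 30 min at 37C with test compounds plus a little lithium; AC50 values came from Hill-equation fitting.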
PNC assembly inh: High Content Assay for Compounds that inhibit the Assembly of the Perinucleolar Compartment | PC3M PTB-GFP, PNC prevalence imaging, 16 h; stronger effect = lower value | activity change (PNC), negative = inhibition, % at 10 µM | 140,000 compounds, 3.1% hits;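 active means readout at or below -70, meaning at least 70% loss of cells showing the perinucleolar compartment, a nuclear body marking cancer cells; inconclusive means readout between -30 and a set limit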;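 further: plate controls were DMSO wells for no effect and camptothecin positive control wells for full effect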
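Read-out is percentage of cells bearing a perinucleolar compartment, from automated 20x imaging of fixed, Hoechst-stained PC3M PTB-GFP cells. Cells were seeded 4 h, then exposed 16 h to compound (23 nl of library stock) in duplicate plates.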
NPSR antag: qHTS Assay for Antagonists of the Neuropeptide S Receptor: cAMP Signal Transduction; Q6W5P4; CHO-NPSR cells, cAMP TR-FRET, antagonist mode; Potency, µM (series often up to 38.3 µM), inactives show top-dose activity change, negative = inhibition, usual class: inhibitors; 220,000 compounds, 1% hits; active means well fitted curve in the direction sought with a large enough effect; inconclusive means small, poorly fitted or top-dose-only effect, or another doubt; inactive means no such curve, though single readings can be large; an effect the other way counts as inactive or inconclusive; further: potency means the concentration at half of the fitted maximal effect; nearly all actives have a fitted effect of over 50% in size
IMPase inh: qHTS Assay for Identifying the Cell-Membrane Permeable IMPase Inhibitors. CHO-M1 cells, IP1 accumulation, HTRF TR-FRET ratio. Inositol monophosphatase 1 (Rattus norvegicus), P97697. inhibition (IP1 accumulation), % at 46.1 µM. 120,000 tested, under 10 active. AID 901, 2007; active means well fitted curve in the direction sought with a large enough effect in the signal ratio, not every such curve was filed as active; inconclusive means small, poorly fitted or top-dose-only effect, or a change in a side signal; inactive means no such curve, though single readings can be large or run the other way; the % refers to the signal ratio;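 further: cells stimulated with carbachol in lithium chloride buffer; plate controls were DMSO basal wells for no effect and reference inhibitor wells for full effect; higher means more IMPase inhibition seen as more IP1 and lower FRET ratio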
Target sequence (P97697 whole entry, looked up): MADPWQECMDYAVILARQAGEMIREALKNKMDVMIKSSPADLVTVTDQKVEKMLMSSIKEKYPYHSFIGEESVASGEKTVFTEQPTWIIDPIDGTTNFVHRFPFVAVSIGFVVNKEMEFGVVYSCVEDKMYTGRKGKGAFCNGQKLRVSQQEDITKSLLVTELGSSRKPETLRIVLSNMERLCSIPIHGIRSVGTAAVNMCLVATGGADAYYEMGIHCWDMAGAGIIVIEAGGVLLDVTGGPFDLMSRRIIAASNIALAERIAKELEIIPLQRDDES
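The IP-One HTRF competitive assay in carbachol-stimulated CHO-M1 cells quantifies cellular IP1. Compounds spanned up to 46 uM final, and activity is expressed as AC50 from concentration-response fits of the ratio and donor data.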
ALDH1A1 block: qHTS Assay for Inhibitors of Aldehyde Dehydrogenase 1 (ALDH1A1); Aldehyde dehydrogenase 1A1 (Homo sapiens), P00352; Purified ALDH1A1, NADH fluorescence, propionaldehyde substrate; Potency, µM (top dose mostly 75.3 µM), for inactives: at the highest dose activity, negative = inhibition, hits mostly inhibitors; 220,000 compounds, 7.3% hits; AID 1030, 2008;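 further: potency means the concentration at half of the fitted maximal effect; plate controls were no enzyme wells and a reference inhibitor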
Active calls of the source: *; u = inconclusive; x = no result given; [ ] = another dose, or the depositor's remark. This is a sample that favours compounds with a hit; in the whole collection about 11% have one here. Unless noted, the call rests on the fitted dose curve; in most records, active means well fitted inhibition curve with a large enough effect (not every such curve was filed as active); inconclusive means small, poorly fitted or top-dose-only effect, or another doubt; inactive means no such curve, though single readings can be large or run the other way. Unless noted, on the % scale 0 is the no-effect control and ±100 the full control effect.

SMILES | HPGD block | IMPase Li cell | PNC assembly inh | NPSR antag | IMPase inh | ALDH1A1 block
S=c1[nH]nc(C2CCCCC2)n1/N=C/C(Cl)=C\c1ccccc1 | -27.5% | -8.9% | -27.2 | -37.9% | -2.8 | 5.2%
CC1(C(O)(C#CC[N+]2(C)CCCCC2)c2ccccc2)CCCC1 (configuration not stated) | x | 34.6% | x | 10.3% | x | -5.9%
O=C(Cc1ccc(-n2cccc2)cc1)NC1CCCCCC1 | -22.6% | 2.0% | -4.5 | -15.8%[46.1 µM] | u | u
COc1ccc(S(=O)(=O)Nc2ccccc2C(=O)NC(C)(C)C)cc1OC | u | 26.9%[38.3 µM] | -112.1* | -9.2%[46.1 µM] | 4.1 | u
N#Cc1c(N)nc2c(c1N)CC(CCl)O2 (configuration not stated) | -28.1% | -1.3% | 17.5 | 22.0% | x | u
CC1=C(C(=O)OC2CCCCCC2)C(c2cccc(F)c2F)CC(=O)N1 (configuration not stated) | x | x | x | x | 4.7 | x
CCN1CCN(c2nc(-c3cccs3)nc3ccccc23)CC1 | u | 2.9% | u | 6.3%[46.1 µM] | u | 12.0%
O=C(O)c1ccc(Cl)c(S(=O)(=O)Nc2ccc3cn[nH]c3c2)c1 | x | -4.3% | x | 14.2% | x | 22.4µM*
O=C(O)c1ccc(N2C(=O)CC(N3CCC(c4nc5ccccc5[nH]4)CC3)C2=O)cc1 (configuration not stated) | x | 3.7% | x | 11.1% | x | 31.6µM*
COc1ccc2c(c1)c1ncn(CCN3CCCC3)c(=O)c1n2C | x | x | u | -1.6%[46.1 µM] | 0.7 | u
CC(=O)Nc1ccc(S(=O)(=O)Nc2ccc([N+](=O)[O-])cc2)cc1 | 22.4µM* | 9.5% | x | x | x | u
O=C(c1ccco1)N(Cc1cccc([N+](=O)[O-])c1)c1ccc(Br)cc1 | x | 9.3% | x | 2.0% | x | 22.4µM*
Cc1cc2ccccc2nc1SCC(=O)Nc1nc(-c2ccccc2)cs1 | -8.6% | -4.5%[38.3 µM] | u | -19.9%[46.1 µM] | 7.8 | 7.94µM*
CC1(C)CC(=O)c2sc(NC(=O)c3ccco3)nc2C1 | -8.9% | -19.9%[38.3 µM] | 15.6 | -11.5%[46.1 µM] | -3.9 | 22.4µM*
CN1CCc2c(sc3nc(NN)n(Cc4ccccc4)c(=O)c23)C1 | x | x | x | -9.9% | x | 31.6µM*
CCOC(=O)c1cc(-c2ccc(OC)cc2)nc2c1c(C)nn2CCC#N | u | 31.8%[38.3 µM] | u | -26.9%[46.1 µM] | 4.5 | u
COc1ccc(C(=O)Nc2ccccc2N2CCN(C(=O)C(C)C)CC2)cc1Cl | -7.2% | 5.2% | u | u | x | -8.1%
CCN1CCCC1CNCc1cccc(OC)c1OCc1ccccc1 (configuration not stated) | -11.6% | 11.5% | 6.6 | 13.9% | x | 7.3%
CCOc1ccccc1C(=O)NCc1ccc2c(c1)OCO2 | 3.98µM* | 16.5%[38.3 µM] | 54.6 | -9.0%[46.1 µM] | -7.7 | 2.6%
CCCCC(c1nnnn1C1CCCC1)N1CCN(C(=O)c2ccco2)CC1 (configuration not stated) | -6.4% | 19.7%[38.3 µM] | u | -17.7%[46.1 µM] | -1.2 | 11.2µM*
C=CCc1cc(/C=C2/NC(=S)NC2=O)cc(OC)c1O | 25.1µM* | 10.5%[38.3 µM] | 11.9 | -14.8%[46.1 µM] | 11.9 | 11.2%
CN1CCC(=O)N([C@H](CSc2ccc(Br)cc2)c2ccccc2)CC1 | x | x | x | -9.8% | x | x
N#CC1=C(N)SC(N)=C(C#N)C1c1ccc(C(F)(F)F)cc1 | -27.9% | u | -127.1* | -5.0%[46.1 µM] | -13.3 | 25.1µM*
CC(OC(=O)/C=C/c1ccco1)C(=O)Nc1cccc([N+](=O)[O-])c1 (configuration not stated) | u | 31.8% | -83.7* | -1.1%[46.1 µM] | 0.9 | u
S=c1[nH]nc(-c2cccnc2)n1/N=C/c1cccs1 | -14.7% | 4.8%[38.3 µM] | 77.4 | -18.8%[46.1 µM] | 6.7 | u
